# Laboratory results reported in paper PMC12864922, “TDP-43 directly inhibits mRNA accumulation in neurites through modulation of mRNA stability”.
# The full ranking holds about 9,900 sequences; the median of “r (bound/input frequency ratio)” is about 0.7, and the highest 2% start at about 6.5. The full list was thinned out, with the highest values kept by preference.
# B1: ENSMUSG00000034801.154|Sos2|134:138;197:201;231:235 (ssRNA)
# RNA: GGGAGUUCUACAGUCCGACGAUCGCUUCGAUAUCCGCAUGCUAUUGUUUGGUUUUUACAUCUAGGAGACUUAGGAAUAAUACCCACUGUUCUUAAACUCUUUGAGACCAUGUCUUAAAUGUCAGUAUUUGCUGCUGAAGACAAAAACGGAAAAUAGAAUGAAAUAAUAGAAUGCACACACAUUAUUAUUUUGUUAAAAUUAUAAACAGUUCUACAUAACCUGAUUAUAGAAGAAGGGCAACACAUCAUUAAGAUGUGCCUUUUGUUUUGCAGUCAUACGUGUUUAGCUAAUCAUUGUUUAGCUCUCUUGCGGUCGCACUAGUGUGGAAUUCUCGGGUGUCAAGG
# B2: ENSMUSG00000028439.239|Fam219a|33:39;67:71;117:126;145:149 (ssRNA)
# RNA: GGGAGUUCUACAGUCCGACGAUCGCUUCGAUAUCCGCAUGCUAUCACAGGAGUUUCUGCAAAAGACUAUGACAUCACACACACUGUGGUCUCACGAGGUACCUGGAGGUCAUACUGCACGGACAUGGGAAGUACGUGAAGAUUUAUUUCGGGAAAAGUGCACACACACAAGCUGUACUGGGUGUCAUCAUACCUGUUGCUUCUGCUGCUGGUCUGGUCUGAGGGAGGAAAGCUGAGGCUGUAGCUCAGUGAGAUGGUGGCUCUCCCAUGGCUGAAGACAAGUGCAAGCAGAGAGAGCCUCAGGCUCUUGCGGUCGCACUAGUGUGGAAUUCUCGGGUGUCAAGG
# B3: ENSMUSG00000031028.61|Tub|157:169;187:191 (ssRNA)
# RNA: GGGAGUUCUACAGUCCGACGAUCGCUUCGAUAUCCGCAUGCUAUCAGUCCCCUGCUGCAGUGGUGUUAUCACACCGGAAAGCCUCUUCACCUGGAGGUACAGAGGGAGAGGAAGCACAAGCCUGGCUGCUGUGGCUCAGCCAUCCACUCAGCCUACGAGUCAGAGACAGUGGGUGUCCCGGGAAGCAGGGGUACAGUGACACACACACAUACUACAGGGCACUCAAGCUCAUACUAGAAAAAGCUCUGGUGGUCAGCAGAAAGCACUCCCACUUCAAAAGGGCCCAUUAGGCCCAAAGGGGGUCUCUUGCGGUCGCACUAGUGUGGAAUUCUCGGGUGUCAAGG
# B4: ENSMUSG00000032194.9|Kank2 (ssRNA)
# RNA: GGGAGUUCUACAGUCCGACGAUCGCUUCGAUAUCCGCAUGCUAGAGUGAAUACAGGGAGGAGCCAGUGAGUCCCCCAGGACCCACCAGCCACAAGCCACGCAUCAAACCGUCCCUCCUCCAUCCCUCUGUCCCAUUCUGCCUCGGCAUUCCUCAGCCCCUGAACUUCCCUGAGGGAGCCCUGACAUCUACCAGGCUCAAGCUCCUGGAAGCCUUUCCCAGCACCCUGGGUUCAAAGCCAGAAAGCCAAGCUACAUUCUCCUCCCAGUUGGCACCAGUUGACAACGCCUUGGGUGUGGGUUUCUCUCUUGCGGUCGCACUAGUGUGGAAUUCUCGGGUGUCAAGG
# B5: ENSMUSG00000061578.1396|Ksr2 (ssRNA)
# RNA: GGGAGUUCUACAGUCCGACGAUCGCUUCGAUAUCCGCAUGCUAAAGUAUAUAUACCUAUAAAUGCUAUAUAUAUUAUAUAUGUGUAUAUACAUAAAGACUACUUCUUGUACAGCCCUCCACGGACCUCAGGCCCACUGUUUUCUCCAUGUCUGUCUGUACUGACUGUUGCAGAAUGAGCUGAUGUAUGAUCUUGAUUCUCCAUUUUCCUUCUGGACCACAUGUCUCUUCCUUUUCCUUUUUAGAUCUGUCUUGCUCUCUGUCUCUCUCACUCAUUGCCAACAUGUUGCUGGGAAAGAAUAUUUCUCUUGCGGUCGCACUAGUGUGGAAUUCUCGGGUGUCAAGG
# B6: ENSMUSG00000043670.80|Diras1|67:72 (ssRNA)
# RNA: GGGAGUUCUACAGUCCGACGAUCGCUUCGAUAUCCGCAUGCUACUGGCUAAGGAACUGCUCAUCCCAGUCAGGCCCAGAGAGGUUACCUUGCCUCUCCAUCUCUGUCCCACACACCCCAGCCAUGCCCACUGUCCCUGUCCCUCACAUUCUAUCACUGUGACCUCUGGGGAGUGCCCAUUGACCUCAUCUUCCUUCACUAAUAUCUUAUUUCUUUCACCUGAUCCUGUCCUUUCCCCGUGACCUCUGACCUGUGGCCUUCCCUGGGUCCAGAACACCCCUGUCCUCUCCUGUCUGCACACCAGCUCUUGCGGUCGCACUAGUGUGGAAUUCUCGGGUGUCAAGG
# B7: ENSMUSG00000090935.729|Synj2bp (ssRNA)
# RNA: GGGAGUUCUACAGUCCGACGAUCGCUUCGAUAUCCGCAUGCUAAUCAACCUCCAGUAACAUAUGUGGUUAGUAAGUGCUUCAGCUUGUGUAGCCAUUAAUAACCAAGUCAUAGGAUUGUGAAUCUAAAAUACUCCUGGGUAAAAUUUGUAUUAGAAUGGAAAAAAAAAUGAGGGUCAGAAAGGUGAGCUAACUUCAAGUUAGAUACUCCCCUCUAUUUUGGUCUCAAAUUUGUUUUAGUGUGUCCACAACAUGAAAACAUACAAAAACUAUAUUUUAAAAAUCAGUUUACUUUCAUCUUUUCUCUCUUGCGGUCGCACUAGUGUGGAAUUCUCGGGUGUCAAGG
# B8: ENSMUSG00000022095.164|Fam160b2|44:48 (ssRNA)
# RNA: GGGAGUUCUACAGUCCGACGAUCGCUUCGAUAUCCGCAUGCUAGGCUAGGCCGAGACACAAGCAGAUAGCUCUGGCAUUGUUCUUCCAUACUCCUCCAUGGCUGGGGCUGCUACCUCACCCGGCCUGAAUCUGUCUCAACCUGCAAGAGCACUCGGGCGGCGCCAGGCAUUACCUCACAACAGGCCUGCAGUUGUUGGCUUCCCUCCUGGGCAAGGAGGAGCAGGCCAGAGCCCCUUUUGCUUCCUUUUCCUGCCCAUGCCACCUCUCGAAGCCGGGCACAGGUUGCCAGGAGGUGACAUGAACUCUUGCGGUCGCACUAGUGUGGAAUUCUCGGGUGUCAAGG
# B9: ENSMUSG00000004113.278|Cacna1b|87:91;151:155;229:260 (ssRNA)
# RNA: GGGAGUUCUACAGUCCGACGAUCGCUUCGAUAUCCGCAUGCUAAAGUCAGGCCCCUGGCUUAGCACUAGAAAAAAUAAAACCUCAUGGCUGCUUUGCAAAGGGAAAACCCAUGCUCAGGAAGGUGUUCACACACCACAGAUAGCUGGGAGGCCACGAGAGAAAGGUUGCACACAGACAGGCAGGCACUCCUUGCACACGUCUCUCUGUUUUGAAACUUCUGAUGACUUCUUGGUGGCUUGUUGUCUUCUACCCCAUGUUUCUCACAGGAUCACACACACACACACACACACACACACACACACCUCUUGCGGUCGCACUAGUGUGGAAUUCUCGGGUGUCAAGG
# Biological target: TDP-43 (Homo sapiens, UniProt Q13148 1-414)
# Experiment: RNA Bind-n-Seq with designed 260-mer pool; 25 mM Tris-HCl, 150 mM KCl, 3 mM MgCl2, BSA (printed 500 mg/mL), 20 units/mL SUPERase IN; pH not stated; 500 nM RNA pool, 1 h, 4 C; TDP-43 5, 50, 500 nM; high values mean tight binding
# Settings: protein: recombinant; tags: SBP (GST cleaved off with PreScission; pGEX-GST-SBP)
# In short: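 Streptavidin beads captured recombinant SBP-tagged TDP-43 at 5, 50 or 500 nM, and the beads were incubated for 1 h at 4 °C with 500 nM of an in vitro-transcribed pool of 260-nt 3′ UTR oligos in 25 mM Tris-HCl, 150 mM KCl, 3 mM MgCl2, BSA and SUPERase IN. After washing, bound RNA was eluted with biotin, reverse transcribed, PCR-amplified and sequenced. Binding is reported as R, the mapped-read-normalized abundance of each oligo in the bound sample divided by its abundance in the input. Two independent protein batches served as duplicates.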
# Sequence of TDP-43 (Q13148 whole entry): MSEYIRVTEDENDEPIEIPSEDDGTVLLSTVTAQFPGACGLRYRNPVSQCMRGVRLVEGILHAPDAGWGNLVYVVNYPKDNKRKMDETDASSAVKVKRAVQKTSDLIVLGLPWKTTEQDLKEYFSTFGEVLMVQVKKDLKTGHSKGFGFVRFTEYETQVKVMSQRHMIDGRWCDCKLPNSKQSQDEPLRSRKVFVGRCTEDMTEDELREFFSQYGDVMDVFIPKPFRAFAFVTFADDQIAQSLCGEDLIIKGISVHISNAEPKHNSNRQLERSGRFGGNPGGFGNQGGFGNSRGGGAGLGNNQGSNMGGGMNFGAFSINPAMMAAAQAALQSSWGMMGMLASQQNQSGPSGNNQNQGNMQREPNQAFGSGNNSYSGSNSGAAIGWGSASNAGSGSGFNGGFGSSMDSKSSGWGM
row,Binder,binding signal
1,B1,0.018 R (bound/input frequency ratio)
2,B2,1.35 R (bound/input frequency ratio)
3,B3,0.59 R (bound/input frequency ratio)
4,B4,1.04 R (bound/input frequency ratio)
5,B5,0.176 R (bound/input frequency ratio)
6,B6,2.36 R (bound/input frequency ratio)
7,B7,0.0597 R (bound/input frequency ratio)
8,B8,0.529 R (bound/input frequency ratio)
9,B9,1.82 R (bound/input frequency ratio)
